Measurements reported in the OligoGym collection.

Target: RHOH
Assay: pooled miR-30 sensor sort-seq; sequence = guide strand
Conditions: shRNA
Note: reference of the scale not given here.

Row | Sequence | sensor-assay potency score (higher = more potent)
1 | TTCTGAAGGCGTCATTGCCGGC | -1.35
2 | TCCATGAAGACGTCCACCCCTG | -1.1
3 | TACACTGTGGGCTTGTAGGCCT | -0.53
4 | TAATTTCACCAATCCACTTGTT | 0.134
5 | TAGCACATCAGCACCACGTCTG | 0.265
6 | TAGGCCTCCGGGAAGGTCTCGG | -0.658
7 | TTGACGGCAGTTCGGACGGCGC | -1.65
8 | TTCAGGAATGAGTTATGGTTGG | -0.949
9 | TTCACTTGTAGAGTGTAGTTAG | 0.0342
10 | TTGTAGAGTGTAGTTAGTGAAA | -1.62
11 | AACACCTGCTGTACTCCCCGAT | -0.621
12 | AAACACCTGCTGTACTCCCCGA | -0.993
13 | TAAGGGCTGAGCACTCCAGGTA | -0.636
14 | TTCCATGGCATTGACGCAGGAG | 0.27
15 | TGTTCTCGTACACTGTGGGCTT | -0.393
16 | TTCTCGTACACTGTGGGCTTGT | -0.506
